The whole screen tested about 320,000 compounds, of which about 2,100 (0.66%) were called active. About 53% were inconclusive and are not listed. Calls come from the whole dose curve; as a rule, active = well fitted inhibition curve with a large enough effect in the signal ratio, with a control signal flat (not every such curve was filed as active); inconclusive = small, poorly fitted or top-dose-only effect, or effect the other way, or a change in a side signal; inactive = flat fitted curve, though single readings scatter; the % refers to the signal ratio. The list comes from a sample in which actives are over-represented; it also holds similar structures and randomly drawn compounds.
Test: qHTS Assay for Lipid Storage Modulators in Drosophila S3 Cells;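 for cell number change: cells counted by Cell Tracker Red CMTPX staining in the red channel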; for lipid storage change, negative = inhibition: % is set by controls: 0 for no effect and ±100 for the full control effect
Conditions: BODIPY lipid droplet fluorescence, 18-24 h, cells fed with added oleic acid; cell number change: measured here: cell count max response; series mostly up to 46.1 µM; lipid storage change, negative = inhibition: at the top concentration
Outline: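 Drosophila S3 cells loaded with oleic acid (400 uM, as added) and compounds at several concentrations; lipid droplets imaged by 488-nm laser-scanning cytometry, 500–530 nm intensity and object ratio to cell channel. Percent activity normalized to 20 uM Triacsin C.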
Potency is the fitted concentration of half-maximal effect.

| Compound | lipid storage change, negative = inhibition | cell number change [%] | Potency | outcome |
| --- | --- | --- | --- | --- |
| CN(C)c1ccc(/C=C/C(=O)c2ccccc2O)cc1 | -9.67% (inactive) |  |  |  |
| O=C(O)c1ccccc1N/N=C/C1=C(N2CCOCC2)C(=C\c2ccccc2)/CC1 | 8.4% (inactive) |  |  |  |
| COc1cccc(-c2cc(C(=O)NCC3CCCO3)c3ccccc3n2)c1 (configuration not stated) | 23.6% (inactive) |  |  |  |
| CC(C)OP(=O)(OC(C)C)C(Nc1ccc(C(=O)O)cc1)c1ccccc1 (configuration not stated) | -19.3% (inactive) | -10.6 |  |  |
| CSc1cccc(CNC(=O)CC2C(=O)NCCN2CC(C)(C)C)c1 (configuration not stated) | 10.7% (inactive) | 22 |  |  |
| O=C(CC(=O)N/N=C/c1ccccc1)NCc1ccccc1 |  | 2.89 |  | inactive |
| CCCCCCCn1c(=N)n(CC(O)c2ccco2)c2ccccc21 (configuration not stated) | -19.3% (inactive) | -4.47 |  |  |
| O=C(CN1C(=O)NC2(CCCC2)C1=O)N1CCN(Cc2ccccc2)CC1 | -0.737% (inactive) | 0.232 |  |  |
| O=C(CN1CCc2ccccc21)NC(=O)NCc1ccccc1 |  |  |  | inactive |
| COCCN(C(=O)C(=O)NC1CCCC1)C(C(=O)NC1CCCC1)c1ccccc1F (configuration not stated) | -0.455% (inactive) | 6.8 |  |  |
| O=C(NCc1ccccn1)Nc1cc(Cl)cc(Cl)c1 |  | 7.72 |  | inactive |
| CC(C(=O)N1CCc2ccccc21)N1CCc2ccccc2C1 (configuration not stated) | -5.94% (inactive) | -14.5 |  |  |
| NC(=O)C1CCN(c2ccc(C(F)(F)F)cc2[N+](=O)[O-])CC1 |  |  |  | inactive |
| CC(=O)Nc1ccc(-n2c(C)ccc2-c2ccccc2)cc1 | 6.88% (inactive) | 12.4 |  |  |
| CCOC(=O)C(NC(=O)c1ccc(F)cc1)(Nc1nnc(C)s1)C(F)(F)F (configuration not stated) | -21.6% (inactive) | 2.37 |  |  |
| CCCCN1C(=O)/C(=C2\SC(N3CCOCC3)=NC2=O)c2ccccc21 |  | -1.69 | 8.2 µM (active) |  |
| CCCc1cc(=O)n2[nH]c(C)c(-c3ccc(OC)cc3)c2n1 |  | 16.5 | 18.4 µM (active) |  |
| O=C(/C=C/c1ccccc1)NC(NC(=S)Nc1cccc(O)c1)C(Cl)(Cl)Cl (configuration not stated) | 13.1% (inactive) | 11.8 |  |  |
| CCN(CC)N=Nc1ccc(S(N)(=O)=O)cc1 | 14.8% (inactive) | -10.8 |  |  |
| CCOc1ccc(C(=O)NCC(=O)OCc2ccc(F)cc2Cl)cc1 | 8.58% (inactive) | 13.4 |  |  |

| Compound | lipid storage change, negative = inhibition | cell number change [%] | Potency | outcome |
| --- | --- | --- | --- | --- |
| COc1cccc(C(=O)Nc2cccc(-c3ccccc3)c2)c1 |  | 5.29 | 1.46 µM (active) |  |
| COc1ccc(/C=N/NC(=O)c2cccnc2)cc1CN1CCN(c2ccc(F)cc2)CC1 | -2.21% (inactive) | 3.44 |  |  |
| COc1ccc2c(c1)C(C)=CC(C)(C)N2C(=O)C(C)N1C(=O)c2ccccc2C1=O (configuration not stated) | 5.97% (inactive) | 1.95 |  |  |
| O=C(C1CCC1)N1CCCc2cc(S(=O)(=O)N3CCN(c4ccccc4)CC3)ccc21 |  | -3.36 | 3.26 µM (active) |  |
| CCOc1ccc(S(=O)(=O)Nc2nc3ccccc3nc2-n2ccc(=NC(=O)c3ccccc3C)cc2)cc1 | -19.1% (inactive) | -0.599 |  |  |
| O=C(NCCS(=O)(=O)N1CCN(c2ccc(F)cc2)CC1)C1CC(=O)N(c2ccccc2)C1 (configuration not stated) |  | 4.61 |  | inactive |
| Cc1cc(C)c(OCCCCN(C)Cc2ccccc2)c(C)c1 |  | -22 | 7.31 µM (active) |  |
| COc1ccc(S(=O)(=O)Nc2c(C(=O)O)[nH]c3ccccc23)cc1OC | 25.4% (inactive) | 2.12 |  |  |
| NNC(=O)CNC(=O)c1cccc(Br)c1 |  |  |  | inactive |
| CCN(CC)C(=O)CSc1nc(C)cc(-c2cccs2)c1C#N |  | -17.5 |  | inactive |
| O=C(Cn1nnc2ccccc21)C1CC1 | 9.19% (inactive) | 7.3 |  |  |
| Cc1[nH]n(-c2ccc([N+](=O)[O-])cc2)c(=O)c1C=NCC1CCCO1 (configuration not stated) |  |  |  | inactive [at 9.22 µM] |
| COc1ccc(CNC2c3ccccc3-c3ccccc32)cc1OC |  | 14.9 | 3.66 µM (active) |  |
| COc1ccc(NC(=O)CCC(=O)OC(C(=O)c2ccccc2)c2ccccc2)cc1 (configuration not stated) | -9.84% (inactive) | -23.4 |  |  |
| Cc1cc(C)cc(Oc2ccc(C(F)(F)F)cc2C#N)c1 |  |  |  | inactive |
| COc1cccc(CNC(=O)CC2Sc3ccccc3NC2=O)c1 (configuration not stated) | -8.39% (inactive) |  |  |  |
| O=C(Nc1ccc(Cl)c(Cl)c1)Nc1ccon1 |  |  | 10 µM (active) |  |
| CCOC(=O)CSc1ccc(S(=O)(=O)N2CCCCC2)cc1[N+](=O)[O-] | 11.2% (inactive) | 12.9 |  |  |
| COc1ccc(C2/C(=C(\O)c3ccc(OC)c(Cl)c3)C(=O)C(=O)N2CCN(C)C)cc1 (configuration not stated) | -3.93% (inactive) | 7.61 |  |  |
| Cc1nnc(SCC(=O)N2CCN(S(=O)(=O)c3ccc(Cl)cc3)CC2)n(N)c1=O | 14.5% (inactive) | -9.35 |  |  |

| Compound | lipid storage change, negative = inhibition | cell number change [%] | Potency | outcome |
| --- | --- | --- | --- | --- |
| CCN(CC)CCCn1c(=S)[nH]c2cc(C(=O)OC)ccc2c1=O |  | 12.4 | 3.66 µM (active) |  |
| O=S(=O)(c1ccc2ccccc2c1)N1CCCCCC1 | -25% (inactive) | 0.283 |  |  |
| Cc1cc(NS(=O)(=O)c2ccc(NC(=O)CCCC(=O)O)cc2)nc(C)n1 | -13.2% (inactive) | -5.64 |  |  |
| O=C(OCc1cc(Cl)ccc1OC(F)F)c1cc(S(=O)(=O)O)ccc1O |  | -6.52 | 1.64 µM (active) |  |
| CC(C)(C)c1[nH]ncc1[N+](=O)[O-] |  | -8.1 |  | inactive |
| O=C(COC(=O)c1c(Cl)cccc1Cl)NC1CCCCC1 | 3.06% (inactive) |  |  |  |
| C/C(=N\O)c1c(O)cc(-c2ccccc2)n(-c2ccccc2)c1=O | 4.63% (inactive) | 13.2 |  |  |
| Cc1ccc(C2C(C#N)=C(N)N(c3ncn[nH]3)C3=C2C(=O)CC(C)(C)C3)cc1 (configuration not stated) |  |  |  | inactive |
| Cc1cc(C)nc(NS(=O)(=O)c2ccc(NC(=O)CN3C(=O)S/C(=C\c4ccccc4)C3=O)cc2)n1 | 20.9% (inactive) | 8.32 |  |  |
| Cc1ccc(-c2ccc(=O)n(CCC(=O)N3CCN(Cc4ccccc4)CC3)n2)cc1 |  |  |  | inactive |
| CCC(C)NC(=O)[C@H]1N2C(=O)c3ccccc3C2SC1(C)C (some centres not stated) | -2.79% (inactive) | 25 |  |  |
| O=C(O)CCCC(=O)Nc1ccc(N=Nc2ccccc2)cc1 |  | 17 |  | inactive |
| O=C(CSc1ncnc2c1nnn2Cc1ccccc1)NC1CCCC1 |  | -1.92 |  | inactive |
| COc1ccc(/C=N/Nc2nnc(-c3ncc[nH]3)c3ccccc23)cc1 | -8.98% (inactive) | -1.94 |  |  |
| COc1ccc2c(c1)C(=O)CC(c1ccc3c(c1)OCCO3)O2 (configuration not stated) | 8.02% (inactive) | 2.81 |  |  |
| Cc1ccc(S(=O)(=O)N2CCOC2CNC(=O)C(=O)NCCc2c[nH]c3ccccc23)cc1 (configuration not stated) | 6.05% [at 9.22 µM] (inactive) | 24.7 |  |  |
| COCCNc1nc(-c2ccccc2)nc2ccccc12 | 3.19% (inactive) | -1.08 |  |  |
| Cc1ccc(C(C)C)c(OCC(=O)NNC(=O)CC2OC(=O)c3ccccc32)c1 (configuration not stated) |  |  |  | inactive [at 0.0737 µM] |

Reference: PubChem BioAssay AID2685 (National Center for Advancing Translational Sciences (NCATS), 2010)
